Data published in PubChem BioAssay AID623870 (Broad Institute, 2012).
Among all 390,000 compounds or so, about 2,600 (0.67%) were called active. For the sample, actives were picked, then their nearest neighbours and some compounds at random. Unmarked numbers belong to inactive results.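 How the source made its calls: active means mean inhibition of replicates at least 50% and at least half of replicates each reaching 50%; inconclusive means half or more replicates reach 50% but mean below 50%; inactive means the rest.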

These compounds were tested against Transforming acidic coiled-coil-containing protein 3 (Homo sapiens) (UniProt Q9Y6A5) (assay: disruptors of ARNT/TACC3 protein interaction, primary screen, biochemical, AlphaScreen, single concentration (AID 623870;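 further: 0% = complete ARNT plus TACC3 wells and 100% = ARNT alone without TACC3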)). Details: AlphaScreen His-ARNT PAS-B/GST-TACC3 binding, luminescence; at 9.99 µM; hits give high values; TACC3 fragment carries E629A point mutation.

Row | SMILES | inhibition
1 | Cc1cc(F)ccc1S(=O)(=O)N1CCCOC1CNC(=O)C(=O)NCCC1=CCCCC1 (centres undefined) | 3.52%
2 | C[C@@H]1CN([C@H](C)CO)C(=O)c2cc(NC(=O)Nc3ccc4c(c3)OCO4)ccc2O[C@@H]1CN(C)C(=O)Nc1ccc(F)cc1 | 14%
3 | C[C@H]1CN([C@@H](C)CO)C(=O)Cc2cc(NC(=O)Nc3cccc4ccccc34)ccc2O[C@@H]1CN(C)C | -6.19%
4 | COc1ccc(S(=O)(=O)N(C)C[C@@H]2OCCCC[C@@H](C)Oc3ccc(NS(C)(=O)=O)cc3C(=O)N([C@H](C)CO)C[C@@H]2C)cc1 | -15.8%
5 | CCN(C[C@@H]1[C@H](c2ccccc2)[C@@H](CO)N1CC1CC1)C(=O)c1ccccn1 | 1.43%
6 | CN(C)c1ccc2c(c1)[C@H]1C[C@H](CC(=O)O)O[C@H](CO)[C@H]1O2 | 22.1%
7 | CO[C@@H]1CN(C)C(=O)c2cc(NS(=O)(=O)c3cn(C)cn3)ccc2OC[C@@H](C)NC[C@H]1C | 1.1%
8 | COc1ccc(CC(=O)N/N=C(\C)c2ccccn2)cc1 | 65.8% (active)
9 | CC[C@@H](C)[C@H](NC(=O)CCc1c(C)c2cc3c4c(oc3c(C)c2oc1=O)CCCC4)C(=O)O | -0.229%
10 | C[C@H](CO)N1C[C@H](C)[C@H](CN(C)C(=O)c2cnccn2)Oc2cc(C3=CCCC3)ccc2S1(=O)=O | 1.21%
11 | C[C@@H]1CN([C@@H](C)CO)C(=O)CCCn2cc(nn2)CO[C@H]1CN(C)C(=O)Nc1ccc(N2CCCCC2)cc1 | 4.48%
12 | C[C@@H]1CN([C@H](C)CO)C(=O)c2ccccc2-c2ccccc2CO[C@@H]1CN(C)S(=O)(=O)CC(F)(F)F | -0.141%
13 | C[C@@H]1CN([C@H](C)CO)S(=O)(=O)c2ccc(-c3cncnc3)cc2O[C@H]1CN(C)C(=O)Cc1ccccc1 | -17%
14 | CN1c2ccc(C=O)c3c(C=O)ccc(c23)N(C)C1(C)C | 13.9% (active)
15 | CC(C)NC(=O)N1[C@@H]2c3ccc(-c4ccc(F)cc4)c(=O)n3C[C@@H]2[C@@H](CO)[C@@H]1C(=O)N1CCOCC1 | 17.2%
16 | CO[C@@H]1CN(C)C(=O)c2ccc(NC(=O)Nc3cc(Cl)cc(Cl)c3)cc2OC[C@H](C)NC[C@H]1C | 17.2%
17 | O=C(NCCN1C(=O)C2C3C=CC(C3)C2C1=O)Nc1ccccn1 (centres undefined) | 0.008%

Row | SMILES | inhibition
18 | CCOC(=O)N1CCN(C(=O)C2CCN(c3ncnc4c3sc3cccc(F)c34)CC2)CC1 | -0.287%
19 | CCOC(=O)N1CCN(C(c2cccnc2)c2ccc3cccnc3c2O)CC1 (centres undefined) | 61.4% (active)
20 | CC(OC(=O)CN1C(=O)COc2ccccc21)C(=O)NCc1ccc(F)cc1 (centres undefined) | -23.2%
21 | O=C(NCC[C@@H]1CC[C@H](NC(=O)Nc2cc(F)ccc2F)[C@@H](CO)O1)Nc1ccc(Cl)cc1 | -4.66%
22 | CCCn1nc(C(=O)OCc2nc(N)nc(Nc3ccccc3C)n2)c2ccccc2c1=O | 10.3%
23 | C[C@H]1CN([C@@H](C)CO)C(=O)Cc2cc(NC(=O)CCC(F)(F)F)ccc2O[C@H]1CN(C)C(=O)NC1CCCCC1 | -6.06%
24 | Cc1noc(C)c1NC(=O)Nc1cccc2c1O[C@H](CN(C)C(=O)Nc1c(C)noc1C)[C@@H](C)CN([C@@H](C)CO)C2=O | 2.88%
25 | CC(C)NC(=O)N[C@H]1CC[C@H](CC(=O)NCCCN(C)C)O[C@H]1CO | -5.48%
26 | CCn1cc(/C=C2/SC(=S)NC2=O)c(C)n1 | 23.8% (active)
27 | O=C(Nc1nncs1)c1cccc(S(=O)(=O)N2CCCCC2)c1 | -5.27%
28 | C[C@H](CO)N1C[C@H](C)[C@H](CN(C)S(C)(=O)=O)Oc2c(NC(=O)Nc3cccc4ccccc34)cccc2C1=O | 8.09%
29 | CCN1CCN(C(c2cccnc2)c2cc(Cl)c3cccnc3c2O)CC1 (centres undefined) | 55.4% (active)
30 | O=C(NCc1cccnc1)c1nc(-c2cccs2)no1 | -5.94%
31 | COC(=O)[C@@H]1CCCN1C(=O)c1cc(COc2cccc3cccnc23)on1 | 6.38%
32 | Oc1c(C(c2ccccn2)N2CCOCC2)ccc2cccnc12 (centres undefined) | 70.2% (active)
33 | O=C(C[C@H]1CC[C@H](NC(=O)C2CCC2)[C@@H](CO)O1)NCCCN1CCOCC1 | 0.473%
34 | CCNC(=O)C[C@@H]1CC[C@H](NC(=O)NC2CCCCC2)[C@H](CO)O1 | 14.7%
